PAFAH1B3 inh: inhibitors of human PAFAH1B3. Q15102. recombinant PAFAH1B3, FP-rhodamine probe, fluorescence polarization. inhibition, % at 3.39 µM. 340,000 compounds, 0.28% hits. AID 492972;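 active = inhibition above the screen-wide average of all tested compounds plus 3 SD, cut at about 25% in these data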;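 note: 0% = enzyme with DMSO only and 100% = wells lacking PAFAH1B3 protein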
Target sequence (Q15102 whole entry, looked up): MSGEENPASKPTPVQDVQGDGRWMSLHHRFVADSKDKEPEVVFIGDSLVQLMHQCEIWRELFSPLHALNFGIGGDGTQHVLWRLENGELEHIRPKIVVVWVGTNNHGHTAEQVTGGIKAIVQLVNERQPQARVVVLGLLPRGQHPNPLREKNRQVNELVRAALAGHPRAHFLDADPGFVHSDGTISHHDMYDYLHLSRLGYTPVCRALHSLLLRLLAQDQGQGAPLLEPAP
PAFAH1B2 FP inh: PAFAH1B2 (human) inhibition. 340,000 compounds, 1.2% hits. recombinant PAFAH1B2, FP-rhodamine activity probe, fluorescence polarization. inhibition, % at 3.39 µM. P68402;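 active = inhibition above the mean of all tested compounds plus 3 SD, cut at about 24% in these data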;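 note: 0% = enzyme with DMSO and 100% = wells lacking PAFAH1B2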
eLon inh: inhibitors of E. coli Lon protease | purified E. coli Lon protease, fluorescence polarization | inhibition, % at 7.94 µM | 360,000 compounds, 0.42% hits; in the data active = inhibition above about 13%, passing the limit was not always enough;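 note: 0% = enzyme with probe and DMSO and 100% = no enzyme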
Rin1-Abl PPI inh: human Rin1-Abl interaction inhibition; inhibition, % at 7.35 µM; P00519+Q13671; 360,000 compounds, 0.4% hits; TR-FRET Rin1/Abl binding, biochemical; in the data active = inhibition above about 5%, passing the limit was not always enough
pPAFAH inh: inhibitors of human plasma PAF acetylhydrolase (pPAFAH); Q13093; 330,000 compounds, 1.5% hits; recombinant pPAFAH, FP-rhodamine probe fluorescence polarization; AID 463082; inhibition, % at 3.39 µM;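 active = inhibition above the mean inhibition across the screen plus 3 SD, cut at about 25% in these data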;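 note: inhibitors block binding of the rhodamine activity-based probe so polarization drops; 0% = enzyme with DMSO and 100% = wells lacking pPAFAH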
Target sequence (Q13093 whole entry, looked up): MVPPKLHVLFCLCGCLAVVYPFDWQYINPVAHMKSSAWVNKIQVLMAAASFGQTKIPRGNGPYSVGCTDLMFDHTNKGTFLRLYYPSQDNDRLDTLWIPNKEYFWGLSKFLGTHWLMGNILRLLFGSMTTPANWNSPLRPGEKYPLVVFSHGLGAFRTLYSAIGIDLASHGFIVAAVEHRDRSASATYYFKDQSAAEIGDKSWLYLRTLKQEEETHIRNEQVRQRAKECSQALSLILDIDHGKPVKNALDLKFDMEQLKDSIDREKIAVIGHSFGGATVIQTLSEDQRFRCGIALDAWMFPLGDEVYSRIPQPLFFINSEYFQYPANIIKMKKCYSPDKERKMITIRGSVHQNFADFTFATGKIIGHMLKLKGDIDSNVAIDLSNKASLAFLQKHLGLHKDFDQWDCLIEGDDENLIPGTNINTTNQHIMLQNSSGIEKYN
PAFAH2 inh: inhibitors of human PAFAH2. inhibition, % at 3.39 µM. AID 492956. Q99487. recombinant PAFAH2, FP-rhodamine activity probe, fluorescence polarization. 340,000 compounds, 0.99% hits;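 active = inhibition above the mean over all tested compounds plus 3 SD, cut at about 30% in these data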;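 note: inhibitors block probe labeling of enzyme so polarization drops; 0% = enzyme with DMSO and 100% = wells lacking PAFAH2 protein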
E coli Lon conf: E. coli Lon inhibition confirmation; shares compounds with eLon inh; 1,400 compounds, 31% hits; purified E. coli Lon, fluorescence polarization; inhibition, % at 7.94 µM; AID 602230; in the data active = inhibition above about 16%;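 note: 0% = enzyme with probe and DMSO and 100% = no enzyme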
The depositor's hits bear a star; nt = no result given; + = active, no number. The list is not random: actives were taken first. Their share in the collection is about 3.1%.

SMILES	PAFAH1B3 inh	PAFAH1B2 FP inh	eLon inh	Rin1-Abl PPI inh	pPAFAH inh	PAFAH2 inh	E coli Lon conf
C#CCOCCOCCOCCNc1nc(N2CCN(C(=O)CCCCCCCCCCNC(=O)Cn3cc(C[C@@H](C)O)nn3)CC2)nc(N2CCN(C(=O)CCCCCCCCCCNC(=O)[C@@H](CCC(=O)O)n3cc(CCCCCN)nn3)CC2)n1	-1.5	1.1	3.9	4.2	15.4	-3.8	nt
O=C(COC(=O)CC1CC2CCC1C2)NCc1ccc(Cl)cc1 (configuration not stated)	6.3	22.0	-7.3	-0.2	18.6	25.2	nt
O=C1c2cc(CO)cc(O)c2C(=O)c2c(O[C@@H]3OC(CO)[C@@H](O)[C@@H](O)[C@@H]3O)cccc21 (some centres not stated)	8.6	0.9	6.1	-8.6	1.8	-1.9	nt
COc1cc2c(C#N)c(N3CCCCC3)nc(N)c2c(N)n1	12.4	9.6	-4.4	-6.6	15.3	10.8	nt
O=C(CSc1nnc(Cc2ccccc2)c(=O)[nH]1)Nc1ccccc1	9.2	4.9	3.8	-1.4	5.0	15.9	nt
COc1ccc(S(=O)(=O)Cc2ccc(C(=O)NC3CC3)o2)cc1	1.8	11.5	-6.0	0.3	1.0	-1.0	nt
CCCc1ccc2oc(C(=O)NCCc3cnn(C)c3)c(C)c2c1	4.7	-6.0	19.3*	-0.1	6.0	1.7	-3.5
O=C(c1ccc(CS(=O)Cc2cccc(Cl)c2)o1)N1CCN(c2ccc(F)cc2)CC1 (configuration not stated)	nt	nt	-14.1	-1.3	nt	nt	nt
O=C(CSc1nc2ccccc2o1)c1ccccc1	-2.1	-3.8	52.8*	-0.2	2.0	-15.5	24.2*
CCOC(=O)N(C)OC(=O)Nc1ccc(Cl)c(Cl)c1	-0.6	-0.7	18.8*	2.7	-7.8	-9.6	24.6*
COCCn1c2nc(=O)n(-c3ccccc3)c(=O)c-2nc2ccccc21	nt	nt	+	-0.9	nt	nt	+
Cc1ccc(-c2[nH]ncc2/C=N/n2c(COc3ccccc3)nc3ccccc3c2=O)cc1	-3.0	-7.9	-8.1	0.0	-7.2	-2.6	nt
O=C(COC(=O)CNC(=O)c1cccs1)Nc1ccc(C(F)(F)F)cc1[N+](=O)[O-]	2.3	2.6	-4.7	-1.9	4.6	-1.9	nt
Cc1ccc(S(=O)(=O)Nc2ccc(O)c(Sc3ncn[nH]3)c2)cc1	8.8	8.0	3.0	3.2	0.4	8.2	nt
COc1ccccc1N1CCN(Cc2ccc(OC)c(OC)c2OC)CC1	1.5	3.1	-5.8	-0.4	4.1	6.5	nt
COc1cc(/C=N/NS(=O)(=O)c2ccc(C)c([N+](=O)[O-])c2)cc([N+](=O)[O-])c1O	1.1	4.6	4.5	-2.9	3.8	4.3	nt
Cc1ccc(-n2c(C)cc(C(=O)Cn3nc(C(=O)O)c4ccccc4c3=O)c2C)cc1	2.5	-5.7	51.4*	0.3	-5.6	-4.3	-4.1
CCN(CC)S(=O)(=O)c1ccc(N2CCCC2)c(NC(=O)CN2C(=O)NC3(CCCC3)C2=O)c1	3.7	6.2	21.8*	4.9	11.2	7.7	-4.1
Cc1c(C(=O)N2CCCCC2)c(S(=O)(=O)NCc2ccc(Cl)cc2)c(C)n1C	2.5	2.6	-2.4	2.1	3.5	8.5	nt
Cc1cc(C(=O)CSc2nnc(-c3ccncc3)n2-c2ccccc2)c(C)n1C	8.4	2.0	18.7*	-0.5	9.5	-3.6	-73.2
Fc1ccc(-n2c(-c3ccc4ccccc4n3)n[nH]c2=S)cc1Cl	1.3	1.3	5.5	0.0	0.6	1.8	nt
Cc1cc2cc(CNC(=O)c3ccc(S(=O)(=O)N4CCOCC4)cc3)ccc2n1C	6.3	6.0	24.4*	-33.5	10.4	5.6	2.9
CC1=C(C(=O)N(C)C)CC(CC(=O)NCCCN(C)C)C(=O)N1CCC1=CCCCC1 (configuration not stated)	nt	nt	-4.0	-1.7	nt	nt	nt
CC(=O)c1c2c3c(c(Br)ccc3n(C)c1=O)C(=O)c1ccccc1-2	13.5	3.4	49.7*	-9.6	28.9*	-4.2	21.4*
COc1cccc(OCC(O)CN2CCN(c3ccc(F)cc3)CC2)c1 (configuration not stated)	-0.9	3.1	19.6*	0.8	-0.3	-10.2	-14.3
SMILES	PAFAH1B3 inh	PAFAH1B2 FP inh	eLon inh	Rin1-Abl PPI inh	pPAFAH inh	PAFAH2 inh	E coli Lon conf
CCNc1nc2c(cnn2C)c(=O)[nH]1	-0.4	3.4	5.7	4.2	nt	5.6	nt
CC(C)C(=O)NNC(=O)c1csc(-c2cccs2)n1	0.6	-1.4	25.4*	-3.9	-1.8	-6.5	5.8
CCCN(CC(=O)Nc1cc(C)on1)CC(=O)Nc1ccccc1C	1.5	4.7	60.3*	1.6	3.2	4.3	0.4
Cc1ccc(N2C(=O)c3cccc4c(N)ccc(c34)C2=O)c2cccnc12	-17.2	-11.2	161.3*	-25.6	-3.0	-23.7	-34.4
O=S(=O)(Nc1cccc(S(=O)(=O)N2CCCC2)c1)c1ccc(Cl)cc1	3.7	22.2	100.5*	0.7	3.1	1.9	-3.8
COc1cc(C2C(C#N)=C(N)OC3=C2C(=O)CC(C)(C)C3)c([N+](=O)[O-])cc1OC (configuration not stated)	14.1	5.0	34.5*	3.1	11.9	17.6	18.8*
O=C1C2CCCCN2C(=O)N1CCCN1CCN(c2ccc(F)cc2)CC1 (configuration not stated)	6.8	5.2	-7.8	-2.0	4.6	0.0	nt
CC(C)(C)c1[nH]nc2c1C(c1cccnc1)C(C#N)=C(N)O2 (configuration not stated)	7.3	6.0	1.5	2.4	3.2	-4.4	nt
O=C(Cn1cnc2c(NCc3ccccc3)ncnc21)NCCCN1CCCC1=O	5.7	3.9	0.0	-0.1	3.6	-4.0	nt
Cc1cc2ncn(-c3ncccc3[N+](=O)[O-])c2cc1C	-5.5	-1.3	24.7*	-3.2	8.9	11.7	1.0
CCOC(=O)c1c(C)[nH]c(C(=O)COC(=O)c2ccco2)c1C	3.7	0.8	1.2	-0.7	7.7	-4.2	nt
CCCC(=O)OCC(=O)Nc1ccc(N=Nc2ccccc2)cc1	10.4	0.4	-10.9	-1.2	9.8	-2.2	nt
CC1(C)CC(=O)C2=C(C1)OC(N)=C(C#N)[C@@H]2c1ccccc1[N+](=O)[O-]	7.1	1.9	53.1*	-3.7	9.6	11.4	5.0
CCCCOC(=O)Nc1ccc(S(=O)(=O)Nc2ncccn2)cc1	nt	nt	20.9*	1.4	-5.8	nt	29.5*
CCOC(=O)/C(C#N)=C(C)/C=C1\Sc2ccccc2N1CC	0.7	-0.6	42.2*	1.6	13.4	1.9	-261.1
CCc1ccc(C=C2SC(=S)N(CCCC(=O)Nc3ccc(C(=O)O)cc3)C2=O)cc1	nt	nt	-5.3	-2.5	nt	nt	nt
CC(C(=O)N1CCCc2c1c(=O)oc1ccc(O)cc21)N1CCc2ccccc2C1 (configuration not stated)	-0.9	2.0	16.2*	-0.3	-2.5	-2.5	+
Cc1nnc(NC(=O)c2ccc3c(c2)NC(=O)CS3)s1	3.2	3.0	25.5*	1.6	-2.9	5.5	-5.7
CCn1c(CC(=O)Nc2ccccc2F)nnc1SCC(=O)NC1CCCC1	0.5	8.6	16.9*	1.4	3.8	8.7	4.6
COC(=O)[C@]1(C)N[C@H](CN(C)C(=O)C2CCCCC2)[C@@H]2C(=O)N(Cc3ccccc3)C(=O)[C@@H]21	6.0	5.0	-12.8	0.5	0.5	-5.8	nt
Cn1c(CNc2ccc(Cl)cc2)nnc1SCc1ccccc1	-5.5	11.6	+	2.5	3.8	-1.3	2.5
CN(C)S(=O)(=O)c1ccc(C(=O)NC(=O)CSc2nncs2)cc1	8.0	-0.8	14.8	1.6	1.6	-1.2	nt
Nc1[nH]c(=O)[nH]c(=O)c1N=Cc1ccccc1	6.1	-0.6	90.0*	3.5	nt	2.6	53.1*
NNC(=O)CNC(=O)c1ccccc1F	1.1	3.9	53.2*	-2.5	-1.4	2.7	-4.1

Bioassay records from PubChem.
